Shown are actives, neighbours in structure and some others; about 1.4% of the full set was active somewhere.
DUSP3 inh – DUSP3 (human) phosphatase inhibition | P51452 | recombinant VHR phosphatase, pNPP absorbance | inhibition, % at 13.3 µM | hit rate 0.52% among 290,000 | AID 1654; in the data active = inhibition above about 50%
Target sequence (P51452 whole entry, looked up): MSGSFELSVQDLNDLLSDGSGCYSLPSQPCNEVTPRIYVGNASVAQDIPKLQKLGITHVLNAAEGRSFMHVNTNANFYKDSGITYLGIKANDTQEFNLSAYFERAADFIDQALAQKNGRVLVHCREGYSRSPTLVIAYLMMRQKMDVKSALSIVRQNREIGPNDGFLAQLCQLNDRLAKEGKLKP
ugtP null kill – kills S. aureus RN4220 lacking UgtP | S. aureus RN4220 ugtP deletion, OD600 growth, 16 h | hit rate 0.54% among 330,000 | AID 1259309 | growth inhibition, % (concentration not given with the values); in the data active = growth inhibition above about 68%;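 also: plate controls were untreated wells for no effect and antibiotic for full effect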
3CLpro inhibitor – SARS-CoV 3CLpro protease inhibition | inhibition, % at 6 µM | hit rate 0.14% among 290,000 | recombinant SARS-CoV 3CLpro, quenched FRET peptide cleavage; in the data active = inhibition above about 12%
PrPC surface inh – reduces human prion protein on the cell surface; P04156; cell surface PrPC, TR-FRET read-out; hit rate 0.43% among 370,000; inhibition, % at 13.8 µM; in the data active = inhibition above about 24%; also: 0% = median of the test wells and 100% = reference compound wells
BJeLR lethal – BJeLR cell viability loss | inhibition, % (test concentration not listed) | hit rate 0.17% among 300,000 | AID 1554 | BJeLR (HRASV12) viability, CellTiter-Glo ATP luminescence, 48 h; in the data active = inhibition above about 50%
RN4220 kill – S. aureus RN4220 growth inhibition. OD600, 16 h. inhibition, % (no concentration beside the values). hit rate 0.33% among 330,000; in the data active = inhibition above about 85%;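 also: plate controls were untreated cells for no effect and reference antibiotic for full effect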
* marks the source's active call; other numbers are inactive results; / = no result shown.

SMILES	DUSP3 inh	ugtP null kill	3CLpro inhibitor	PrPC surface inh	BJeLR lethal	RN4220 kill
CC(=O)Nc1cc(OC(C)=O)c2nonc2c1OC(C)=O	8	-3	37*	17	/	8
COc1ccc(C(C(=O)NC2CCCCC2)N(C(=O)CCl)c2ccc(OC)cc2)cc1 (centres undefined)	-4	5	9	/	118*	-3
CCC1=Nc2cc(C(=O)NCCN3CCCC3)ccc2Sc2ccccc21	58*	-2	-1	-7	2	4
COc1ccc(-c2coc3c(C)c4oc(=O)c(CC(=O)O)c(C)c4cc23)cc1	-29	100*	0	2	21	93*
COC(=O)CN1C(=O)C2C(c3ccc(C)o3)N3C(=O)CN(CCO)C(=O)[C@@]3(C)C2C1=O (some centres undefined)	/	0	/	/	/	7
O=C1c2cccc3cccc(c23)C(=O)N1CC1CCN(CC(O)COc2ccc3ccccc3c2)CC1 (centres undefined)	/	14	/	-21	10	59
O=C(Nc1ccc2nc3n(c(=O)c2c1)CCCCC3)c1cc([N+](=O)[O-])ccc1F	6	/	6	-26	8	/
CC1COC(=O)C(Cc2ccc(F)cc2)CC=CCC(CC(=O)NC(CO)Cc2ccccc2)C(=O)N1 (centres undefined)	/	3	/	/	/	4
CCN1C(=O)C2C(c3ccc(-c4ccc(Cl)c(Cl)c4)cc3)N[C@@](Cc3ccccc3)(C(=O)OC)C2C1=O (some centres undefined)	/	-3	/	/	/	0
CCOC(=O)N1CCC(NC(=O)c2cccn3c(=O)c4cc(Br)ccc4nc23)CC1	84*	-2	1	-13	-1	2
CC(/C=N/NC(=O)c1cccs1)=C\c1ccco1	51*	/	3	-3	-1	/
COc1ccc(CC(=O)Nc2ccc(C(=O)O)cc2NC(=O)Cc2ccc(OC)cc2)cc1	57*	3	0	-4	1	-1
CCc1cccc2sc(N3CCN(C(=O)c4ccc([N+](=O)[O-])o4)CC3)nc12	/	99*	/	/	15	100*
Cc1cccc(C(=O)NNC2=C(C(=O)C(F)(F)F)CCC2)c1O	6	98*	7	-4	8	99*
C#CCNC(=O)C1=CC(C(C)(C)C)CC(OCCCCO)O1 (centres undefined)	/	-3	/	/	/	3
COc1cc(C=C2SC(=O)N(Cc3ccccc3)C2=O)ccc1OCc1ccncc1	/	-8	/	/	/	3
O=Cc1ccc(OC(=O)C2CC(=O)N(c3ccc(F)cc3)C2)cc1 (centres undefined)	51*	-2	-5	8	4	1
Cc1ccccc1NC1=C/C(=N\S(=O)(=O)c2cccs2)c2ccccc2C1=O	7	88*	4	-4	1	99*
O=C(NN=Cc1ccc([N+](=O)[O-])s1)c1cncc(Br)c1	/	99*	/	/	/	25
COC(=O)c1cc(NC(=O)CSc2nnc(N)s2)ccc1Cl	17	0	-2	9	4	8
C=CCNC(=S)NNc1nc2c(c(=O)[nH]1)C1(CCCCC1)Cc1ccccc1-2	23	85*	6	1	-2	-18
Cc1ccc(NC(=O)CCC(=O)NN=Cc2ccc([N+](=O)[O-])o2)cc1C	/	0	/	/	/	13
C[C@@]12C(=O)Nc3ccc(Cl)cc3C(=O)N1C1c3cc(Br)ccc3OCC1C2c1ccccc1 (some centres undefined)	/	-3	/	/	/	-7
O=C(CCCCCN1C(=O)c2cccc3cccc(c23)C1=O)NCc1cccnc1	27	5	1	-2	80*	1
CC#CCN1c2ccccc2[C@]23CC(C(=O)OC)N(C(=O)C4CCC4)C2=NC(C(=O)OC)=C(C(=O)OC)C13 (some centres undefined)	/	7	/	/	/	-5
SMILES	DUSP3 inh	ugtP null kill	3CLpro inhibitor	PrPC surface inh	BJeLR lethal	RN4220 kill
CCC1CN(C(=O)NCc2ccc(F)cc2)c2cc(Cl)ccc2O1 (centres undefined)	57*	2	3	-1	7	-2
O=C(NCC(=O)N(c1ccccc1)C(C(=O)NC1CCCCC1)c1cccnc1)c1cccs1 (centres undefined)	52*	3	4	4	-4	4
Cc1nc(SC(=Cc2ccc(-c3cccc(Cl)c3)o2)C(=O)O)n[nH]1	/	-21	/	/	/	4
O=C(CCN1C(=O)/C(=C/c2ccccc2Cl)SC1=S)NC1=NCCS1	21	87*	4	-1	-3	3
COc1ccccc1C1CC(=O)Oc2cc(C)c(Br)c(C)c21 (centres undefined)	/	86*	/	1	/	-3
CS(=O)(=O)N(CC(=O)Nc1ccccc1C(=O)N1CCCC1)c1ccccc1Br	10	4	-10	2	-2	2
O=C(Nc1ccccc1)C1=CC(C2CC2)CC(OCc2ccc(CO)cc2)O1 (centres undefined)	/	3	/	/	/	1

Screens (PubChem)
